Data from PubChem BioAssay (Tox21).
Records with an inconclusive call do not appear. Where a call stands in place of a potency, no number is given. Calls of active or inactive are those of the source. Unless noted, calls follow the shape of the dose curve; as a rule, active = well fitted curve in the direction sought with a large enough effect in the repeat runs; inconclusive = weak or mixed curves; inactive = no such curve, though single readings can be large; an effect the other way counts as inactive or inconclusive.

Tests used:
[1] = qHTS assay to identify small molecule agonists of the RXR signaling pathway - cell viability counter screen (AID 1159529); also: nearly all actives have a fitted effect of over 50% in size; also: potency is read from the fitted curve at half-maximal effect
Summary of the method: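 Luminescence from CellTiter-Glo (30 min, RT) measured viability in the same wells as the beta-lactamase reporter readout. Cells: GeneBLAzer RXR-alpha HEK 293T, 2% charcoal-stripped FBS. Compound exposure 16 hr, 37 C.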

[2] = qHTS assay to identify small molecule antagonists of the retinoid acid receptor (RAR) signaling pathway - cell viability counter screen (AID 1159551); also: nearly all actives have a fitted effect of over 35% in size
Summary of the method: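 Cells (C3RL4) are plated, incubated overnight, dosed with compound in DMSO, then given retinol at 1 uM final. After 6 h at 37 C, CellTiter-Glo is added and luminescence read following 30 min at room temperature.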

[3] = qHTS assay to identify small molecule antagonists of the retinoic acid receptor (RAR) signaling pathway (AID 1159552; also: nearly all actives have a fitted effect of over 50% in size)
Summary of the method: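 Luminescence from a RARE luciferase reporter in C3RL4 cells served as read-out. Cells received compounds together with 1 uM final retinol and incubated 6 hr at 37 C before detection reagent was added for 30 min at room temperature.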

[4] = qHTS assay to identify small molecule agonists of the retinoic acid receptor (RAR) signaling pathway (AID 1159553); also: potency is read from the fitted curve at half-maximal effect
Summary of the method: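 Seed C3RL4 reporter cells at 1,000 per well and incubate overnight at 37 C. Add compounds in DMSO, incubate 6 hr. Add luciferase reagent, wait 30 min at room temperature, read luminescence.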

[5] = target: Luciferin 4-monooxygenase (Photinus pyralis) (UniProt P08659); assay: qHTS assay to identify small molecule inhibitors of firefly luciferase (AID 1224835); also: nearly all actives have a fitted effect of over 25% in size; also: potency is read from the fitted curve at half-maximal effect
Luciferin 4-monooxygenase (Photinus pyralis), sequence (P08659 whole entry, looked up): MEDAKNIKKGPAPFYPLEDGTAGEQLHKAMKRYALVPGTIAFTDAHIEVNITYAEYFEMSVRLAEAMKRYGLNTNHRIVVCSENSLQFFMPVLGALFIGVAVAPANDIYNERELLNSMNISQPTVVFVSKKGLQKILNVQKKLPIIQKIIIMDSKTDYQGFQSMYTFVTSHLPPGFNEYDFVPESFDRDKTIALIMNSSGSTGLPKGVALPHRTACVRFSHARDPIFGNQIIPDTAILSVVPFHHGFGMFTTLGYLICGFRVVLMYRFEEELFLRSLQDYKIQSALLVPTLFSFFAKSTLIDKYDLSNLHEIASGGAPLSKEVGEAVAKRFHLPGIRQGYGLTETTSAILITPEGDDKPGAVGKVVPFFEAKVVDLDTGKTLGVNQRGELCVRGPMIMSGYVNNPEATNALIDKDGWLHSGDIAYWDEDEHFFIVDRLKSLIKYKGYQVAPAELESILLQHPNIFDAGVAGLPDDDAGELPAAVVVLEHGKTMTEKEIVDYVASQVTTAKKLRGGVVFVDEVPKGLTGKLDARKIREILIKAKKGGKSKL
Summary of the method: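 Inhibition of purified Photinus luciferase is measured by luminescence. Substrate levels (D-luciferin, ATP) sit at their KM values. Each compound is tested in a concentration series.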

[6] = qHTS assay to identify small molecule agonists of the constitutive androstane receptor (CAR) signaling pathway - cell viability counter screen (AID 1224836); also: nearly all actives have a fitted effect of over 45% in size; also: potency is read from the fitted curve at half-maximal effect
Summary of the method: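 Viability read-out: CellTiter-Fluor fluorescence after 23 h compound exposure at 37 C/5% CO2 in double-stable HepG2-CYP2B6-hCAR cells, with PK11195 present at 0.75 uM final; compounds tested in 15-point titration.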

[7] = qHTS assay to identify small molecule antagonists of the constitutive androstane receptor (CAR) signaling pathway - cell viability counter screen (AID 1224837); also: nearly all actives have a fitted effect of over 45% in size; also: potency is read from the fitted curve at half-maximal effect
Summary of the method: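 Viability was measured with CellTiter-Fluor in a HepG2 line carrying stably transfected hCAR and a CYP2B6-2.2kb construct. Cells were exposed for 23 hr at 37 C to 15 compound concentrations with 50 nM CITCO as agonist.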

[8] = target: Nuclear receptor subfamily 1 group I member 3 (Homo sapiens) (UniProt Q14994); assay: qHTS assay to identify small molecule antagonists of the constitutive androstane receptor (CAR) signaling pathway (AID 1224838);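 also: HepG2 cells stably expressing hCAR with CYP2B6 luciferase reporter stimulated by CITCO; nearly all actives have a fitted effect of over 40% in size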; also: potency is read from the fitted curve at half-maximal effect
Nuclear receptor subfamily 1 group I member 3 (Homo sapiens), sequence (Q14994 whole entry, looked up): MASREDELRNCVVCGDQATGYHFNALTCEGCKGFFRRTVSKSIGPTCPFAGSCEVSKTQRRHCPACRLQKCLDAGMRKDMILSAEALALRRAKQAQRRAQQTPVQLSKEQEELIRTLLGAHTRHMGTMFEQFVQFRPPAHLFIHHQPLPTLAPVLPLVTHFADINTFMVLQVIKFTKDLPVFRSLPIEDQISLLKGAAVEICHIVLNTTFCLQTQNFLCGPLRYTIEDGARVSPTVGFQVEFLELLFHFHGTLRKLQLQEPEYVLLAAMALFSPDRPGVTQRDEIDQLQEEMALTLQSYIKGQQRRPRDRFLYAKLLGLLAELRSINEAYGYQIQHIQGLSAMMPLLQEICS
Summary of the method: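 Antagonist mode used CITCO at a final 50 nM to activate CAR in human hepatoma HepG2 cells carrying stable hCAR and a 2.2 kb CYP2B6 promoter-luciferase construct. Compounds were tested at 15 concentrations over 24 h, with luminescence as the end point.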

[9] = target: Nuclear receptor subfamily 1 group I member 3 (Homo sapiens) (UniProt Q14994); assay: qHTS assay to identify small molecule agonists of the constitutive androstane receptor (CAR) signaling pathway (AID 1224839); also: nearly all actives have a fitted effect of over 15% in size; also: potency is read from the fitted curve at half-maximal effect
Summary of the method: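 Luminescence read-out (ONE-Glo, 30 min, room temperature) from double-stable HepG2-CYP2B6-hCAR cells exposed 24 h to 15-point compound series in presence of 0.75 uM PK11195 final.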

[10] = qHTS assay to identify small molecule antagonists of the estrogen related receptor signaling pathway with the pleiotropic PPARgamma coactivator (PGC) from Tox21 10K library - cell viability counter screen (AID 1224840; active = well fitted cell-killing curve with a large enough effect in the repeat runs, not every such curve was filed as active; also: nearly all actives have a fitted effect of over 40% in size; also: potency is read from the fitted curve at half-maximal effect)
Summary of the method: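 Multiplexed viability counter screen in the PGC/ERR cell line: cells treated with DMSO-dissolved compounds for 17.5 hours at 37 C, then viability measured as CellTiter-Fluor fluorescence.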

[11] = qHTS assay to identify small molecule antagonists of the estrogen related receptor signaling pathway with the pleiotropic PPARgamma coactivator (PGC) from Tox21 10K library (AID 1224841; call rule not given here; also: actives are mostly falling curves and most rising ones were filed inactive; nearly all actives have a fitted effect of over 50% in size; also: potency is read from the fitted curve at half-maximal effect)
Summary of the method: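 Steps: plate 2,000 PGC/ERR cells per well; incubate 6 h at 37 C with 5% CO2; transfer compounds from DMSO stocks by pin tool; incubate 18 h at 37 C; add One-Glo; measure luminescence 30 min later.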

[12] = qHTS assay to identify small molecule agonists of the estrogen related receptor signaling pathway with the pleiotropic PPARgamma coactivator (PGC) from Tox21 10K library (AID 1224842); also: nearly all actives have a fitted effect of over 15% in size
Summary of the method: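 Luminescence from One-Glo (30 min, room temperature) measured after PGC/ERR cells had 18 h at 37 C with pinned compound (23 nL in DMSO). Cells had been seeded at 2,000 per well and pre-incubated 6 h.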

[13] = target: Thyrotropin receptor (Homo sapiens) (UniProt P16473); assay: qHTS assay to identify small molecule agonists of the thyroid stimulating hormone receptor (TSHR) signaling pathway (AID 1224843; calls by dose curve; also: nearly all actives have a fitted effect of over 45% in size)
Thyrotropin receptor (Homo sapiens), sequence (P16473 whole entry, looked up): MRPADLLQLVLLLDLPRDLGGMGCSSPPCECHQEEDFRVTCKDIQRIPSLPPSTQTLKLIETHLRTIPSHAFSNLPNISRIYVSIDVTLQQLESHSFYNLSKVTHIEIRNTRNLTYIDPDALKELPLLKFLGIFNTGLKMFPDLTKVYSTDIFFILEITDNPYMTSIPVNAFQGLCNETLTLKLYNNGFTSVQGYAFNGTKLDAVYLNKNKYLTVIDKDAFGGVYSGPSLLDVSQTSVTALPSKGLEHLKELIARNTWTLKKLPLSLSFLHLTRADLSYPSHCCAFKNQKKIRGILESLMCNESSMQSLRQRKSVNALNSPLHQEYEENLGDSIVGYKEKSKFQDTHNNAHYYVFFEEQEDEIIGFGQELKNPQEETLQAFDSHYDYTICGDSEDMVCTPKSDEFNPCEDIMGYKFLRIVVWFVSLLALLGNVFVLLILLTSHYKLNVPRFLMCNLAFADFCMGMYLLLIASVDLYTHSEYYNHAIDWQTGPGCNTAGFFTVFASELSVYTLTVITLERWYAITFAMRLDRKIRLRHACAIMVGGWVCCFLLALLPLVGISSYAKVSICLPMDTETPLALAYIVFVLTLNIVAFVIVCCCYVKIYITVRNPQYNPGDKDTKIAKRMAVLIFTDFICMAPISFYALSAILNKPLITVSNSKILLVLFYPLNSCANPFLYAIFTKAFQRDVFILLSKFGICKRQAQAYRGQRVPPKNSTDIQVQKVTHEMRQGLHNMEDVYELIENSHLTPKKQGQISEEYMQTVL
Summary of the method: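 A cell-based cAMP HTRF format was run in TSHR-transfected HEK293 cells, 800 per well. Treatment: 30 min, room temperature. Detection: 1 h with labelled cAMP and anti-cAMP cryptate. Concentration-response over 15 points, three replicates.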

[14] = qHTS assay to identify small molecule antagonists of the estrogen related receptor (ERR) signaling pathway from Tox21 library - cell viability counter screen (AID 1224834); also: nearly all actives have a fitted effect of over 30% in size; also: potency is read from the fitted curve at half-maximal effect
Summary of the method: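 ERR cells, 2,000/well; 6 h settle at 37 C/5% CO2; pin-tool compound transfer in DMSO; 17.5 h at 37 C; CellTiter-Fluor, 30 min; fluorescence intensity.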

C[C@]12CC[C@H]3[C@@H](CCC4=CC(=O)CC[C@@]43C)[C@@H]1CC[C@@H]2C(=O)O
Potency [1]: inactive
Potency [2]: inactive
Potency [3]: inactive
Potency [4]: inactive
Potency [5]: inactive
Potency [6]: inactive
Potency [7]: inactive
Potency [8]: inactive
Potency [9]: inactive
Potency [10]: inactive
Potency [11]: inactive
outcome [12]: inactive
Potency [13]: inactive

CCOP(=S)(OCC)Oc1cc(-c2ccccc2)on1
Potency [1]: inactive
Potency [2]: inactive
Potency [3]: inactive
Potency [14]: inactive
Potency [5]: 31.7 µM (active)
Potency [6]: inactive
Potency [7]: inactive
Potency [8]: inactive
Potency [9]: 34.4 µM (active)
Potency [10]: inactive

CNC(=O)Oc1ccc(N(C)C)c(C)c1
Potency [1]: inactive
Potency [2]: inactive
Potency [3]: inactive
Potency [4]: inactive
Potency [5]: inactive
Potency [6]: inactive
Potency [7]: inactive
Potency [8]: inactive
Potency [10]: inactive
Potency [11]: inactive
Potency [13]: inactive

CC1(C)CON(Cc2ccccc2Cl)C1=O
Potency [1]: inactive
Potency [2]: inactive
Potency [3]: inactive
Potency [4]: 68.6 µM (active)
Potency [5]: inactive
Potency [6]: inactive
Potency [7]: inactive

CCOc1nc(C(Cl)(Cl)Cl)ns1
Potency [1]: inactive
Potency [2]: inactive
Potency [3]: inactive
Potency [4]: inactive
Potency [14]: inactive
Potency [5]: inactive
Potency [6]: inactive
Potency [8]: inactive
Potency [10]: inactive
Potency [11]: inactive
outcome [12]: inactive
Potency [13]: inactive

O=[N+]([O-])c1cccc2cccnc12
Potency [1]: inactive
Potency [2]: inactive
Potency [3]: inactive
Potency [4]: inactive
Potency [5]: inactive
Potency [6]: inactive
Potency [10]: inactive

CCN(CC)C(=O)[C@@H]1C=C2c3cccc4[nH]cc(c34)C[C@H]2N(C)C1
Potency [1]: inactive
Potency [2]: inactive
Potency [3]: inactive
Potency [4]: inactive
Potency [14]: 80 µM (active)
Potency [5]: inactive
Potency [8]: inactive
outcome [12]: inactive

Fc1ccc(C2(Cn3cncn3)OC2c2ccccc2Cl)cc1 (stereo unspecified)
Potency [1]: inactive
Potency [2]: inactive
Potency [3]: inactive
Potency [4]: inactive
Potency [5]: inactive
Potency [7]: inactive
Potency [8]: inactive
Potency [9]: inactive
Potency [11]: 38.6 µM (active)
Potency [13]: inactive

C=C(C)[C@@H]1CC=C(C=O)CC1
Potency [1]: inactive
Potency [2]: inactive
Potency [3]: inactive
Potency [14]: inactive
Potency [5]: inactive
Potency [6]: inactive
Potency [10]: inactive
Potency [11]: inactive
outcome [12]: inactive
Potency [13]: inactive

O=[N+]([O-])c1ccc(CBr)cc1
Potency [1]: inactive
Potency [2]: inactive
Potency [3]: inactive
Potency [4]: inactive
Potency [5]: inactive
Potency [6]: inactive
Potency [7]: inactive
Potency [8]: inactive
Potency [10]: inactive
Potency [13]: inactive

CCCCOC(=O)c1ccccc1C(=O)O
Potency [1]: inactive
Potency [2]: inactive
Potency [3]: inactive
Potency [4]: inactive
Potency [14]: inactive
Potency [5]: inactive
Potency [6]: inactive
Potency [13]: inactive

CC(C)(C)C(=O)C(Oc1ccc(Cl)cc1)n1cncn1 (stereo unspecified)
Potency [1]: inactive
Potency [2]: inactive
Potency [3]: inactive
Potency [4]: inactive
Potency [14]: inactive
Potency [5]: inactive
Potency [6]: inactive
Potency [9]: inactive
Potency [10]: inactive

CC(COc1ccc(Oc2ccccc2)cc1)Oc1ccccn1 (stereo unspecified)
Potency [1]: inactive
Potency [2]: inactive
Potency [3]: inactive
Potency [4]: 13.7 µM (active)
Potency [14]: inactive
Potency [6]: inactive
Potency [7]: inactive
Potency [8]: inactive
Potency [9]: 54.4 µM (active)
Potency [11]: inactive

CN1C(=S)CN=C(c2ccccc2)c2cc(Cl)ccc21
Potency [1]: inactive
Potency [2]: inactive
Potency [3]: inactive
Potency [4]: inactive
Potency [5]: inactive
Potency [6]: inactive
Potency [7]: inactive
Potency [8]: inactive
Potency [10]: inactive
Potency [13]: inactive

CC1=NNC(=O)N(/N=C/c2cccnc2)C1
Potency [1]: inactive
Potency [2]: inactive
Potency [3]: inactive
Potency [14]: inactive
Potency [5]: inactive
Potency [6]: inactive
Potency [7]: inactive
Potency [10]: inactive
Potency [11]: inactive
outcome [12]: inactive

CC1=C(C(=O)Nc2ccccc2)S(=O)(=O)CCO1
Potency [1]: inactive
Potency [2]: inactive
Potency [4]: inactive
Potency [14]: 61.1 µM (active)
Potency [5]: inactive
Potency [7]: inactive
Potency [9]: inactive
Potency [13]: inactive

CC1CCCCC1NC(=O)Nc1ccccc1 (stereo unspecified)
Potency [1]: inactive
Potency [2]: inactive
Potency [3]: inactive
Potency [14]: inactive
Potency [5]: 35.6 µM (active)
Potency [6]: inactive
Potency [7]: inactive
Potency [8]: inactive
Potency [10]: inactive
Potency [11]: inactive
outcome [12]: inactive
Potency [13]: inactive

BrCCCCCCBr
Potency [1]: inactive
Potency [2]: inactive
Potency [3]: inactive
Potency [4]: inactive
Potency [14]: inactive
Potency [6]: inactive
Potency [7]: inactive
Potency [8]: inactive
Potency [9]: inactive
Potency [10]: inactive

COc1cccc2c1cc([N+](=O)[O-])c1c(C(=O)O)cc3c(c12)OCO3
Potency [1]: 17.4 µM (active)
Potency [14]: 30.6 µM (active)
Potency [5]: 71 µM (active)
Potency [6]: 27.3 µM (active)
Potency [7]: 27.3 µM (active)
Potency [8]: 12.2 µM (active)
Potency [9]: inactive
Potency [10]: 30.6 µM (active)
Potency [11]: inactive

CC(Oc1ccc(Oc2ncc(C(F)(F)F)cc2Cl)cc1)C(=O)O (stereo unspecified)
Potency [2]: inactive
Potency [3]: inactive
Potency [4]: inactive
Potency [14]: inactive
Potency [5]: inactive
Potency [6]: inactive
Potency [7]: inactive
Potency [9]: inactive
Potency [10]: inactive
Potency [11]: 27.3 µM (active)
Potency [13]: inactive

[O]=[Cd]
Potency [1]: inactive
Potency [2]: inactive
Potency [14]: inactive
Potency [5]: inactive
Potency [6]: inactive
Potency [7]: inactive
Potency [10]: inactive
outcome [12]: inactive
Potency [13]: inactive

COc1ccc2c(c1OC)CN1CCc3cc4c(cc3C1C2)OCO4 (stereo unspecified)
Potency [1]: inactive
Potency [2]: inactive
Potency [5]: inactive
Potency [6]: inactive
Potency [7]: inactive
Potency [10]: inactive
Potency [13]: inactive

C[C@]1(O)CC[C@H]2[C@@H]3CCC4=CC(=O)CC[C@]4(C)[C@@]3(F)[C@@H](O)C[C@@]21C
Potency [1]: inactive
Potency [2]: inactive
Potency [14]: inactive
Potency [5]: inactive
Potency [6]: inactive
Potency [7]: inactive
Potency [10]: inactive
Potency [13]: inactive

CCOP(=S)(OCC)Oc1nc(Cl)n(C(C)C)n1
Potency [2]: inactive
Potency [3]: inactive
Potency [4]: inactive
Potency [14]: inactive
Potency [6]: inactive
Potency [7]: inactive
Potency [10]: inactive
Potency [13]: inactive

CCOP(=S)(OCC)SCSP(=S)(OCC)OCC
Potency [2]: inactive
Potency [3]: inactive
Potency [14]: inactive
Potency [5]: inactive
Potency [6]: inactive
Potency [7]: inactive
Potency [8]: inactive
Potency [9]: 27.3 µM (active)
Potency [10]: inactive
